# From PubChem
# Pf growth 48h – inhibits P. falciparum growth in the first generation, 48 h; P. falciparum luciferase growth in erythrocytes, 48 h; Potency, µM (highest dose often 28.7 µM), without a hit: at the highest dose activity change, negative = inhibition, most hits filed as inhibitors; 310,000 compounds, 5.9% hits; AID 504832; further: potency means the concentration at half of the fitted maximal effect
#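 Parasite viability was followed by luminescence of a genomically integrated firefly luciferase. Cultures held 0.1% parasitemia at 2% hematocrit (final), incubated under 5% CO2 at 37 C.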
# HCMV inh – human cytomegalovirus inhibition; HFF cells, HCMV-luciferase reporter, 72 h; hits give low values; activity change, negative = inhibition, % at 57.5 µM; 410,000 compounds, 4.5% hits; AID 1259415; in the data active means activity change below about -60%; inconclusive means no clear call, values can overlap the other calls; inactive means above about -39%
#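 Luciferase read-out from HCMV-luciferase-infected HFFs (MOI 1 PFU/cell) 72 h post infection at 37C; compounds added after 16 h cell attachment; activity normalized between buffer-only basal and Salinomycin (10uM) inhibitor controls.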
# Pf growth 96h – P. falciparum growth inhibition at 96 hour, primary screen for plastid delayed-death inhibitors. P. falciparum luciferase reporter growth, 96 h. Potency, µM (highest dose often 28.7 µM), without a hit: at the highest dose activity change, negative = inhibition, hits mostly inhibitors. 320,000 compounds, 6.9% hits. AID 504834; further: potency means the concentration at half of the fitted maximal effect
#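 P. falciparum expressing integrated firefly luciferase, in erythrocytes at 2% hematocrit, 0.05% parasitemia, incubated with compounds 96 h at 37 C, 5% CO2. Growth inhibition read as loss of luminescence; two-generation exposure targets delayed-death apicoplast inhibitors.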
# HCV inhibitor – inhibitors of hepatitis C virus infection | Huh7.5.1 HCVcc-Cre infection, luciferase reporter, 44 h | AID 651820 | Potency, µM (highest dose often 41.8 µM), without a hit: top-dose activity change, negative = inhibition, hits mostly inhibitors | 340,000 compounds, 3.4% hits; further: potency means the concentration at half of the fitted maximal effect
#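 Cells seeded at 1,000/well and cultured 4 h, then compounds added followed by HCVcc-Cre virus (~0.5 moi). After 44 h further culture, luciferase substrate was added, plates held 15 min at room temperature, and luminescence read for 15 sec.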
# Active calls of the source: *; ? = inconclusive; . = no result shown; [ ] = remark or other dose. Compounds with a hit are over-represented: about 13% of the library has one in this group of screens. Unless noted, the call rests on the fitted dose curve; in most records, active means well fitted inhibition curve with a large enough effect; inconclusive means small, poorly fitted or top-dose-only effect, or another doubt; inactive means no such curve, though single readings can be large or run the other way. On the % scale 0 is the no-effect control and ±100 the full control effect.
SMILES,Pf growth 48h,HCMV inh,Pf growth 96h,HCV inhibitor
Cc1cccc(NC(=S)N(CCCN2CCCC2)Cc2cccn2Cc2ccc(Cl)cc2)c1,?,-60.2*,2.8%,?
COc1cccc(-c2cc(NC=O)c3ncc(-c4cc(OC)c(OC)c(OC)c4)n3c2)c1,.,-81.2*,.,.
COc1ccccc1-c1csc(C(O)c2ccc(F)cc2)n1 (stereo unspecified),.,5.8,.,.
CCCCNS(=O)(=O)c1ccc2nc(-c3cccnc3)cc(C(=O)NCCCOC(C)C)c2c1,.,-32.1,.,.
CN(Cc1ccccc1)C(=C(Cl)Cl)/C(=C1/NCCN1Cc1ccc(Cl)nc1)[N+](=O)[O-],.,-29.1,9.28µM*,3.3%
OC(CNCC#Cc1ccccc1)c1ccccc1 (stereo unspecified),?,-22.6,-24.3%,-8.9%
Cc1ccc(Nc2nnc(-c3ccc(C)c(S(=O)(=O)N4CCN(C)CC4)c3)c3ccccc23)c(C)c1,.,4.2,.,.
O=C(c1ccc2nc(-c3ccco3)c(-c3ccco3)nc2c1)N1CCN(c2ccccc2)CC1,-5.4%,-107.7*,.,?
O=C(Nc1ccncc1)C1CCN(S(=O)(=O)c2cccs2)CC1,-22.9%,1.1,?,11.2%
O=C(Nc1cc(Cl)ccn1)C1CCN(S(=O)(=O)c2cccs2)CC1,.,-73.2*,-10.1%,?
Cc1cc(Br)ccc1NC(=O)COc1cc(=O)n(C)c2ccccc12,.,-2.7,.,.
CCC(=O)Nc1nc2ccc([N+](=O)[O-])cc2s1,81.2%,-60.0*,45.6%,-4.2%
CN(CCC1CCOCC1)C(=O)C1CCC(=O)N(CCc2ccc(Cl)cc2)C1 (stereo unspecified),4.5%,-34.4,43.8%,0.7%
Cc1ccc(OCC(=O)NCC(c2ccc(Cl)cc2)N2CCCCC2)cc1 (stereo unspecified),.,-8.9,.,.
CC1N=C2c3ccccc3N=C(SCC(=O)NCCc3ccccc3)N2C1=O (stereo unspecified),.,0.9,.,.
O=C(c1cccc(S(=O)(=O)N2CCN(c3ccc(F)cc3)CC2)c1)N1CCCC(C(F)(F)F)C1 (stereo unspecified),?,-61.2*,?,?
Cc1ccc2nc(N(CCCN(C)C)C(=O)c3ccc(S(=O)(=O)N4CCCCCC4)cc3)sc2c1,13.1µM*,-31.6,?,?
C/C=C(/C)C(=O)O[C@@H]1c2c(ccc3ccc(=O)oc23)OC(C)(C)[C@@H]1OC(C)=O,.,-10.3,.,-25.3%
O=C(c1ccco1)N1CCN(C(=O)N2c3ccccc3Sc3ccccc32)CC1,11.7µM*,?,?,?
Cc1ccc(SCc2nc(-c3ccc(C(=O)Nc4cc(C)ccc4C)cc3)oc2C)cc1,.,-6.5,.,.
COC(=O)COc1ccc2c(-c3ccc(OC)cc3)cc(=O)oc2c1,34.1%,-16.3,.,13.5%
COc1cc(Cl)cc(CN2CCC(CCC(=O)NC3CC3)CC2)c1OC,?,11.5,13.1µM*,?
COc1ccc(-c2cn[nH]c2-c2ccc(O)cc2O)cc1OC,?,33.7,9.28µM*,-23.1%
CN(c1ccccc1)S(=O)(=O)c1ccc(NC(=O)c2cc(=O)c3ccccc3o2)cc1,.,0.6,.,.
COc1ccccc1CCNC(=O)Cc1c(C)c2c(cc(C)c3c(C)coc32)oc1=O,.,-15.7,.,.
SMILES,Pf growth 48h,HCMV inh,Pf growth 96h,HCV inhibitor
CCOc1ccc(-c2nnc(-c3cccs3)o2)cc1,89.4%,48.1,?,?
Cc1cc(C2=NNC(=NCc3ccccc3)SC2)c(C)n1-c1c(C)n(C)n(-c2ccccc2)c1=O,11.7µM*,-9.5,?,-22.6%
COc1ccc([N+](=O)[O-])cc1NCc1cccc([N+](=O)[O-])c1,0.3%,-3.3,26.2%,3.98µM*
CCOc1nc(NCCC2=CCCCC2)nc(N2CCOCC2)n1,11.3%,-27.8,4.3%,22.7%
CC(=O)Nc1ccc(Oc2ccccc2)cc1,?,-36.1,?,12.4%
CCOC(=O)c1c(-c2ccc(OC)cc2)cn2ccccc12,-9.1%,-17.0,2.7%,-6.3%
O=C(Cn1c(=O)c2sccc2n(CC(=O)Nc2ccc(Cl)cc2Cl)c1=O)NCCc1ccccc1,.,-7.1,.,.
COc1ccc(OC)c(CNC(=O)CCCn2nc(C)c3c(C)n(-c4ccc(C)cc4)nc3c2=O)c1,.,8.6,.,.
O=C(c1cnn2c(C(F)(F)F)cc(-c3cccs3)nc12)N1CCN(Cc2ccccc2)CC1,2.33µM*,-11.9,?,?
CCOc1ccc(C(=O)Nc2ccccc2N2CCOCC2)cc1,?,?,?,-13.6%
CC(=O)Nc1cc2c(cc1NC(=O)Cn1nc(-c3ccc4c(c3)OCCO4)ccc1=O)OCCO2,.,7.4,9.28µM*,?
CNC(=O)c1c(NC(=O)c2ccc(S(=O)(=O)N3CCCC3)cc2)sc2c1CCN(C(C)C)C2,2.62µM*,17.6,?,.
CCc1cccc2c(C(=O)COC(=O)c3ccccc3)c[nH]c12,198.9%,-8.8,175.2%,?
Cc1cccc(N2C(=O)N(CC(=O)C(C)(C)C)c3ccccc3S2(=O)=O)c1C,.,0.9,.,.
CCOc1[nH]n(-c2ccccc2)c(=O)c1C=NCc1cccnc1,?,21.3,18.5µM*,3.8%
NS(=O)(=O)c1cccc(NC(=O)Nc2ccccc2)c1,2.08µM*,19.9,103.2%,5.8%
COC(=O)C1C(=O)C2=C(CC1C)NC(=O)CC2c1ccc(F)cc1 (stereo unspecified),14.7µM*,25.8,3.8%,-2.3%
CC(=O)OC1CC(OC2C(O)CC(OC3C(O)CC(OC4CCC5(C)C(CCC6C5CCC5(C)C(C7=CC(=O)OC7)CCC65O)C4)OC3C)OC2C)OC(C)C1OC1OC(CO)C(O)C(O)C1O (stereo unspecified),.,-97.6*,.,0.794µM*
Cc1nc(Sc2ccccc2)c(C#N)c(C)c1[N+](=O)[O-],7.38µM*,-103.1*,?,?
Cc1cc2nc(-c3cccc(NC(=O)COc4ccc(C(C)C)cc4)c3)oc2cc1C,.,89.0,.,.
O=C(Nc1nc2ccccc2n1CCN1CCCCC1)C1CCCCC1,?,-16.7,?,-1.4%
CCCOc1cc(CN2CCCCC2)cc(C(C)=O)c1,8.1%,17.4,9.28µM*,12.6%
O=C(Nc1nc2c(s1)CCCC2)c1nn(Cc2ccccc2)c(=O)c2ccccc12,?,-18.9,?,-5.0%
COc1ccc(-n2nnc3c(SCC(=O)c4ccccc4)ncnc32)cc1,-3.6%,-27.8,1.85µM*,10.0%
